Laboratory results: PubChem BioAssay (NCI)
This is part of a sample that, as a whole, favours compounds with a hit. Of some 83,000 tested, about 20% had one in any assay.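 Each cell line was grown in a 96-well plate and treated with one concentration of compound for 48 hours. Values below 10 were considered active.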 Activity calls are given as the source filed them.

Assays:
Assay in all cases: NCI-60 one-dose screen, 48 h (100 = growth as untreated, 0 = no growth, -100 = all killed)
Conditions in all cases: 10 µM
EKVX NSCLC = system: EKVX NSCLC
SN12C renal = system: SN12C renal
UO-31 renal = system: UO-31 renal
TK-10 renal = system: TK-10 renal
ACHN renal = system: ACHN renal
CAKI-1 renal = system: CAKI-1 renal
A498 renal = system: A498 renal
CCRF-CEM leukemia = system: CCRF-CEM leukemia
MOLT-4 leukemia = system: MOLT-4 leukemia
SR leukemia = system: SR leukemia
RPMI-8226 leukemia = system: RPMI-8226 leukemia
OVCAR-8 ovarian = system: OVCAR-8 ovarian
OVCAR-5 ovarian = system: OVCAR-5 ovarian
OVCAR-4 ovarian = system: OVCAR-4 ovarian
SK-OV-3 ovarian = system: SK-OV-3 ovarian
IGROV1 ovarian = system: IGROV1 ovarian
OVCAR-3 ovarian = system: OVCAR-3 ovarian
HS 578T breast = system: HS 578T breast
NCI/ADR-RES ovarian = system: NCI/ADR-RES ovarian
SK-MEL-2 melanoma = system: SK-MEL-2 melanoma

Measured: growth

CNC(=O)c1c(I)c(NC(C)=O)c(I)c(C(=O)O)c1I
inactive: EKVX NSCLC 126% | SN12C renal 95.6% | UO-31 renal 88.6% | TK-10 renal 114% | ACHN renal 102% | CAKI-1 renal 115% | A498 renal 99.3% | CCRF-CEM leukemia 104% | MOLT-4 leukemia 110% | SR leukemia 104% | RPMI-8226 leukemia 110% | OVCAR-8 ovarian 103% | OVCAR-5 ovarian 113% | OVCAR-4 ovarian 111% | SK-OV-3 ovarian 104% | IGROV1 ovarian 115% | OVCAR-3 ovarian 111% | HS 578T breast 110% | NCI/ADR-RES ovarian 103%

O=C1/C(=C/c2ccc([N+](=O)[O-])s2)Oc2cc(Cl)ccc21
active: SK-MEL-2 melanoma -49.9% | SN12C renal -2.52% | UO-31 renal -92% | TK-10 renal -26.8% | ACHN renal -70.5% | CCRF-CEM leukemia -9.78% | MOLT-4 leukemia 2.92% | SR leukemia 8.31% | RPMI-8226 leukemia -14.7% | OVCAR-8 ovarian -25.5% | OVCAR-4 ovarian 3.28% | IGROV1 ovarian -60.9% | OVCAR-3 ovarian -76.8% | HS 578T breast 1.22%
inactive: A498 renal 102% | OVCAR-5 ovarian 53% | SK-OV-3 ovarian 88.8% | NCI/ADR-RES ovarian 24%

NS(=O)(=O)Oc1ccc2c(ccn2C(=O)C23CC4CC(CC(C4)C2)C3)c1
inactive: EKVX NSCLC 109% | SN12C renal 97.8% | UO-31 renal 80.4% | TK-10 renal 106% | ACHN renal 101% | CAKI-1 renal 94.4% | A498 renal 98.1% | CCRF-CEM leukemia 99% | MOLT-4 leukemia 101% | SR leukemia 111% | RPMI-8226 leukemia 110% | OVCAR-8 ovarian 105% | OVCAR-5 ovarian 105% | OVCAR-4 ovarian 104% | SK-OV-3 ovarian 121% | IGROV1 ovarian 110% | OVCAR-3 ovarian 117% | HS 578T breast 109% | NCI/ADR-RES ovarian 95.5%

Cc1cn(-c2cc(F)cc(NC(=O)c3ccc(C)c(Nc4nccc(-c5cccnc5)n4)c3)c2)cn1
inactive: SK-MEL-2 melanoma 64.4% | SN12C renal 20.9% | CCRF-CEM leukemia 45.6% | OVCAR-8 ovarian 31.6% | OVCAR-5 ovarian 45.2% | HS 578T breast 38.5% | NCI/ADR-RES ovarian 59.9%
active: TK-10 renal -36.3% | ACHN renal -22.3% | OVCAR-4 ovarian -41.7% | SK-OV-3 ovarian 2.64% | OVCAR-3 ovarian -30.9%

Cc1ccc(-c2c3c(N)nc(-c4cccnc4)nc3nc3c2c(C)nn3-c2ccccc2)cc1
inactive: SK-MEL-2 melanoma 61.6% | SN12C renal 82.8% | UO-31 renal 65.8% | TK-10 renal 94.6% | ACHN renal 40% | CAKI-1 renal 83.6% | A498 renal 74.8% | MOLT-4 leukemia 93.6% | RPMI-8226 leukemia 81.2% | OVCAR-8 ovarian 82% | OVCAR-5 ovarian 90.8% | OVCAR-4 ovarian 50.8% | SK-OV-3 ovarian 66.2% | IGROV1 ovarian 103% | OVCAR-3 ovarian 104% | HS 578T breast 72% | NCI/ADR-RES ovarian 90.3%

COc1ccc(-c2cc(-c3ccccc3)nc(SCCCC(=O)NO)n2)cc1
inactive: SR leukemia 12.3% | OVCAR-5 ovarian 17% | OVCAR-4 ovarian 13.5% | HS 578T breast 13.8%
active: EKVX NSCLC -23.3% | SN12C renal -8.2% | UO-31 renal -52% | TK-10 renal 6.16% | ACHN renal -17.8% | CAKI-1 renal -16.4% | A498 renal -44.3% | MOLT-4 leukemia 4.82% | OVCAR-8 ovarian 6.59% | SK-OV-3 ovarian -20.5% | IGROV1 ovarian -32.6% | OVCAR-3 ovarian -22.8% | NCI/ADR-RES ovarian -40.5%

O[C@@H]1CO[C@H]2[C@@H]1OC[C@@H]2O
inactive: EKVX NSCLC 87.6% | SN12C renal 103% | UO-31 renal 106% | TK-10 renal 117% | ACHN renal 98.9% | CAKI-1 renal 79.2% | MOLT-4 leukemia 116% | SR leukemia 112% | RPMI-8226 leukemia 112% | OVCAR-8 ovarian 102% | OVCAR-5 ovarian 92.6% | OVCAR-4 ovarian 121% | SK-OV-3 ovarian 115% | OVCAR-3 ovarian 120% | NCI/ADR-RES ovarian 104%

Cc1cc(C(C#N)c2ccc(Cl)cc2)c(Cl)cc1NC(=O)c1cc(I)cc(I)c1O (stereo not drawn)
active: A498 renal -37%
inactive: EKVX NSCLC 41.2% | SN12C renal 31% | UO-31 renal 79.8% | TK-10 renal 65.3% | ACHN renal 79.8% | CAKI-1 renal 38.7% | CCRF-CEM leukemia 19.1% | MOLT-4 leukemia 15.3% | RPMI-8226 leukemia 13.8% | OVCAR-8 ovarian 53.4% | OVCAR-5 ovarian 87.8% | OVCAR-4 ovarian 82.6% | SK-OV-3 ovarian 85.2% | IGROV1 ovarian 51.7% | OVCAR-3 ovarian 32.6% | HS 578T breast 26% | NCI/ADR-RES ovarian 21.1%

OC[C@H]1OC([S-])[C@H](O)[C@@H](O)[C@@H]1O.[Au+] (stereo partly drawn)
inactive: EKVX NSCLC 106% | SN12C renal 98.5% | UO-31 renal 99.4% | TK-10 renal 124% | ACHN renal 105% | CAKI-1 renal 108% | A498 renal 174% | CCRF-CEM leukemia 61.5% | MOLT-4 leukemia 75.9% | SR leukemia 41.7% | RPMI-8226 leukemia 80.6% | OVCAR-8 ovarian 104% | OVCAR-5 ovarian 129% | OVCAR-4 ovarian 96.9% | SK-OV-3 ovarian 120% | IGROV1 ovarian 119% | OVCAR-3 ovarian 128% | HS 578T breast 73.3% | NCI/ADR-RES ovarian 101%

Nc1nc(Cl)nc2c1ncn2C1O[C@H](CO)[C@@H](O)[C@@H]1F (stereo partly drawn)
active: UO-31 renal 0.968% | ACHN renal 3.32% | CAKI-1 renal -25.9% | CCRF-CEM leukemia 2.64% | MOLT-4 leukemia -4.67% | SR leukemia 7.7%
inactive: EKVX NSCLC 38.1% | SN12C renal 14.5% | TK-10 renal 64.5% | A498 renal 15.6% | RPMI-8226 leukemia 105% | OVCAR-8 ovarian 27.1% | OVCAR-5 ovarian 47.4% | OVCAR-4 ovarian 80.2% | SK-OV-3 ovarian 34.5% | IGROV1 ovarian 53% | OVCAR-3 ovarian 60.7% | NCI/ADR-RES ovarian 16.6%

CCOC(=O)c1sc2ncnc(Nc3ccc4c(cnn4C(=O)Nc4ccc(C)c(Cl)c4)c3)c2c1C
inactive: EKVX NSCLC 97.6% | SN12C renal 96.5% | UO-31 renal 94.7% | TK-10 renal 90.8% | ACHN renal 107% | CAKI-1 renal 96% | MOLT-4 leukemia 95.6% | SR leukemia 79.2% | OVCAR-8 ovarian 102% | OVCAR-5 ovarian 110% | OVCAR-4 ovarian 115% | SK-OV-3 ovarian 97.3% | IGROV1 ovarian 97.9% | OVCAR-3 ovarian 117% | HS 578T breast 112% | NCI/ADR-RES ovarian 105%

CCc1c2c(nc3ccc(OC(=O)N4CCC(N5CCCCC5)CC4)cc13)-c1cc3c(c(=O)n1C2)COC(=O)[C@]3(O)CC
inactive: EKVX NSCLC 67.2% | SN12C renal 16.2% | UO-31 renal 11.6% | TK-10 renal 81.6% | RPMI-8226 leukemia 60.8% | OVCAR-8 ovarian 28.1% | OVCAR-5 ovarian 70.4% | OVCAR-4 ovarian 62.4% | SK-OV-3 ovarian 25.9% | IGROV1 ovarian 49.9% | OVCAR-3 ovarian 33% | HS 578T breast 102% | NCI/ADR-RES ovarian 24.5%
active: ACHN renal 1.66% | CAKI-1 renal -17.4% | A498 renal 9.23% | MOLT-4 leukemia -20.6% | SR leukemia 1.34%

COC(=O)c1c[nH]c2cc(OC(C)C)c(OC(C)C)cc2c1=O
inactive: EKVX NSCLC 98.8% | SN12C renal 108% | UO-31 renal 84% | TK-10 renal 113% | ACHN renal 100% | CAKI-1 renal 97.2% | A498 renal 103% | CCRF-CEM leukemia 80.9% | MOLT-4 leukemia 109% | SR leukemia 97% | RPMI-8226 leukemia 96.9% | OVCAR-8 ovarian 58.8% | OVCAR-5 ovarian 106% | OVCAR-4 ovarian 109% | SK-OV-3 ovarian 55.2% | IGROV1 ovarian 139% | OVCAR-3 ovarian 113% | NCI/ADR-RES ovarian 101%

CC(=O)[C@@]12O[C@](C)(c3ccccc3)O[C@@H]1CC1C3CCC4=CC(=O)CC[C@]4(C)C3CC[C@@]12C (stereo partly drawn)
inactive: EKVX NSCLC 63.5% | SN12C renal 84% | UO-31 renal 51.6% | TK-10 renal 88.2% | ACHN renal 69.3% | CAKI-1 renal 47.5% | A498 renal 68.2% | CCRF-CEM leukemia 73.1% | MOLT-4 leukemia 23.7% | SR leukemia 32.1% | RPMI-8226 leukemia 47.6% | OVCAR-8 ovarian 82.4% | OVCAR-5 ovarian 88.5% | OVCAR-4 ovarian 44% | SK-OV-3 ovarian 99.7% | IGROV1 ovarian 70.7% | HS 578T breast 86.2% | NCI/ADR-RES ovarian 60.4%

COc1cc(NC(=O)C2=C(N3CCOCC3)/C(=C/c3ccc(Cl)cc3)CC2)cc(OC)c1OC
inactive: EKVX NSCLC 93.4% | SN12C renal 83.4% | UO-31 renal 72.8% | TK-10 renal 121% | ACHN renal 93.5% | CAKI-1 renal 84.6% | A498 renal 98.3% | CCRF-CEM leukemia 39.8% | MOLT-4 leukemia 49.3% | SR leukemia 35.1% | RPMI-8226 leukemia 33.2% | OVCAR-8 ovarian 72.7% | OVCAR-5 ovarian 103% | OVCAR-4 ovarian 83.2% | SK-OV-3 ovarian 114% | OVCAR-3 ovarian 85.9% | HS 578T breast 95.2% | NCI/ADR-RES ovarian 72.5%

C(=N\Nc1ncnc2sc3c(c12)CCNC3)/c1cccc2ccccc12
inactive: EKVX NSCLC 92.7% | SN12C renal 82.4% | UO-31 renal 74.4% | TK-10 renal 104% | ACHN renal 47.9% | CAKI-1 renal 92% | A498 renal 98% | MOLT-4 leukemia 48.1% | SR leukemia 22% | OVCAR-8 ovarian 58.2% | OVCAR-5 ovarian 89.8% | OVCAR-4 ovarian 42.7% | SK-OV-3 ovarian 103% | IGROV1 ovarian 89.9% | OVCAR-3 ovarian 113% | HS 578T breast 96.8% | NCI/ADR-RES ovarian 75.4%
active: RPMI-8226 leukemia -30.1%

Clc1ccc2c(c1)C(N1CCNCC1)=Nc1ccccc1O2
active: SR leukemia 3.72%
inactive: EKVX NSCLC 64.6% | SN12C renal 57.8% | UO-31 renal 28.3% | TK-10 renal 64.9% | ACHN renal 46% | CAKI-1 renal 36.5% | A498 renal 25.2% | MOLT-4 leukemia 20% | RPMI-8226 leukemia 50% | OVCAR-8 ovarian 73.2% | OVCAR-5 ovarian 69% | OVCAR-4 ovarian 41.1% | SK-OV-3 ovarian 67% | IGROV1 ovarian 48.1% | HS 578T breast 60.7% | NCI/ADR-RES ovarian 62.8%

Nc1nc(-c2ccc(Cl)cc2)cc(-c2cc3ccccc3oc2=O)n1
inactive: EKVX NSCLC 86.2% | SN12C renal 98.5% | UO-31 renal 69% | TK-10 renal 95.7% | ACHN renal 92.5% | CAKI-1 renal 84.1% | A498 renal 99.5% | CCRF-CEM leukemia 103% | MOLT-4 leukemia 93.8% | SR leukemia 106% | RPMI-8226 leukemia 98.6% | OVCAR-8 ovarian 106% | OVCAR-5 ovarian 108% | OVCAR-4 ovarian 100% | IGROV1 ovarian 55.1% | OVCAR-3 ovarian 100% | HS 578T breast 107% | NCI/ADR-RES ovarian 108%
